± gives the standard deviation of the averaged measurements. About 5,400 targets were measured; listed, in parts, are those with the largest changes and a random draw of the rest.
Compound: Nc1nc2c(ncn2[C@@H]2O[C@H](COP(=O)(O)OP(=O)(O)OP(=O)(O)O)[C@@H](O)[C@H]2O)c(=O)[nH]1 [guanosine triphosphate]
Test: NP40-soluble protein abundance relative to vehicle (solubility fold change) (ratio); higher = more soluble protein in presence of GTP
In short: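 Crude Jurkat lysate, prepared by Dounce homogenisation, was exposed to eight concentrations from 0.1 to 10 mM for 10 min at room temperature and then 3 min at 37 °C. Solubilisation used 0.8% NP40 with benzonase for 60 min at 4 °C, followed by ultracentrifugation and TMT labelling of the supernatant for LC-MS/MS. After vsn normalisation of intensities, each value is the fold change against the detergent-processed vehicle within each replicate, across three independent experiments.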

UniProt Q15172, sequence (Q15172 whole entry): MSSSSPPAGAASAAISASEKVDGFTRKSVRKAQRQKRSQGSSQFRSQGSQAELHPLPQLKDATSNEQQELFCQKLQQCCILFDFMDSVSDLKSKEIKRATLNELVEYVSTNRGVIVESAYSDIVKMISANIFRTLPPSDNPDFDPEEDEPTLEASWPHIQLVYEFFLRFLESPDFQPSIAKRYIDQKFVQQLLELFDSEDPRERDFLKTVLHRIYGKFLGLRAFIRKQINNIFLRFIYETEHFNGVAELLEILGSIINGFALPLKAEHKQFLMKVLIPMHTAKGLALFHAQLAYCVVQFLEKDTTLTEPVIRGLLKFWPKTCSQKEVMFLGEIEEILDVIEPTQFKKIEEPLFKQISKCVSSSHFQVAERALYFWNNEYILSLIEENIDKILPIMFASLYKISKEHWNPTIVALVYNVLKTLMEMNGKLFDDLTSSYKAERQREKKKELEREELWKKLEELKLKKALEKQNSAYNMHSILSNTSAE
UniProt Q6IBS0, sequence (Q6IBS0 whole entry): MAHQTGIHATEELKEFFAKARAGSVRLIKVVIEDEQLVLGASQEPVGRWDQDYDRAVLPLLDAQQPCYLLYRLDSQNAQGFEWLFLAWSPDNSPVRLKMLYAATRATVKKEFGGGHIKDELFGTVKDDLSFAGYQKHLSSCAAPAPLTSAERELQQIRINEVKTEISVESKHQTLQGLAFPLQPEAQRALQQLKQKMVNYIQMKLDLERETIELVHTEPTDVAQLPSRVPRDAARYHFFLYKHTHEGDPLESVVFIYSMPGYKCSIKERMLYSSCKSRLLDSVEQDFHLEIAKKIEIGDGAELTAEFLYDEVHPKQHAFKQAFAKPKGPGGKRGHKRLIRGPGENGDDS
UniProt Q14974, sequence (Q14974 whole entry): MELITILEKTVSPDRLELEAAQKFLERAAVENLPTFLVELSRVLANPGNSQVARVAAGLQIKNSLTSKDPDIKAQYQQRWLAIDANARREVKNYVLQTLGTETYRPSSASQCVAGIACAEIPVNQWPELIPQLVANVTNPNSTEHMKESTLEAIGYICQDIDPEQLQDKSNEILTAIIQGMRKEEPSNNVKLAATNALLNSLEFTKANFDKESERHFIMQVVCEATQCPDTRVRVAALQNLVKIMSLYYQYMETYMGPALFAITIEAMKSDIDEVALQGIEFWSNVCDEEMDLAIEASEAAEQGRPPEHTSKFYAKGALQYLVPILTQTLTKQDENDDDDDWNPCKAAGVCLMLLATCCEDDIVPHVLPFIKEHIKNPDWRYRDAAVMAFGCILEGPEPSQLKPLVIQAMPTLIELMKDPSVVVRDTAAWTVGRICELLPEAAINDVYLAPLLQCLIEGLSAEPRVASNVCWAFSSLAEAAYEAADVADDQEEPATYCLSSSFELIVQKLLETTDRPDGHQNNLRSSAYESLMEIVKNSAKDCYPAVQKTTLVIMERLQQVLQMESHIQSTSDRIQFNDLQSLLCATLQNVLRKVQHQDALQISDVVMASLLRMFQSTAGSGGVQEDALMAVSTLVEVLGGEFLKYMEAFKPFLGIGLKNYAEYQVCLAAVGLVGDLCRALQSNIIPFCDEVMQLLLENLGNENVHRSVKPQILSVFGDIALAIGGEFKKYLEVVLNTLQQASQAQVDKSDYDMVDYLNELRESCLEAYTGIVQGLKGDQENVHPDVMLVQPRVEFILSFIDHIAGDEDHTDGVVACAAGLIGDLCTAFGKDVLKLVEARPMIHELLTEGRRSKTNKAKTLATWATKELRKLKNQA
UniProt Q6KCM7, sequence (Q6KCM7 whole entry): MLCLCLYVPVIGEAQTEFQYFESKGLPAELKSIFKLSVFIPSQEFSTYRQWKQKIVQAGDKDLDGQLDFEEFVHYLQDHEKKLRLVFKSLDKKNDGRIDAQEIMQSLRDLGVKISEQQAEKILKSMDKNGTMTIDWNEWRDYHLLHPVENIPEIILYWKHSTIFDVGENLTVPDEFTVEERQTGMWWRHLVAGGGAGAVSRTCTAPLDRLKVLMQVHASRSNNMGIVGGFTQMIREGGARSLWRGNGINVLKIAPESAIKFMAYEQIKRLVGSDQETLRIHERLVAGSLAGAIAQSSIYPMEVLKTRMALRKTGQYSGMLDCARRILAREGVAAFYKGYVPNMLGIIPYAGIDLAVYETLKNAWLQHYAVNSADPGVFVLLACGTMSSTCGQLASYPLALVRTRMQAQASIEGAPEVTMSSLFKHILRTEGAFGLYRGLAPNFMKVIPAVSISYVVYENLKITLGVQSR
UniProt Q53S33, sequence (Q53S33 whole entry): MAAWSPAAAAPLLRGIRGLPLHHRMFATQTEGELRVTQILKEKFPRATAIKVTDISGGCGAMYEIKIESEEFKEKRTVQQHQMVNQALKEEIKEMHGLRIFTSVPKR
UniProt Q00653, sequence (Q00653 whole entry): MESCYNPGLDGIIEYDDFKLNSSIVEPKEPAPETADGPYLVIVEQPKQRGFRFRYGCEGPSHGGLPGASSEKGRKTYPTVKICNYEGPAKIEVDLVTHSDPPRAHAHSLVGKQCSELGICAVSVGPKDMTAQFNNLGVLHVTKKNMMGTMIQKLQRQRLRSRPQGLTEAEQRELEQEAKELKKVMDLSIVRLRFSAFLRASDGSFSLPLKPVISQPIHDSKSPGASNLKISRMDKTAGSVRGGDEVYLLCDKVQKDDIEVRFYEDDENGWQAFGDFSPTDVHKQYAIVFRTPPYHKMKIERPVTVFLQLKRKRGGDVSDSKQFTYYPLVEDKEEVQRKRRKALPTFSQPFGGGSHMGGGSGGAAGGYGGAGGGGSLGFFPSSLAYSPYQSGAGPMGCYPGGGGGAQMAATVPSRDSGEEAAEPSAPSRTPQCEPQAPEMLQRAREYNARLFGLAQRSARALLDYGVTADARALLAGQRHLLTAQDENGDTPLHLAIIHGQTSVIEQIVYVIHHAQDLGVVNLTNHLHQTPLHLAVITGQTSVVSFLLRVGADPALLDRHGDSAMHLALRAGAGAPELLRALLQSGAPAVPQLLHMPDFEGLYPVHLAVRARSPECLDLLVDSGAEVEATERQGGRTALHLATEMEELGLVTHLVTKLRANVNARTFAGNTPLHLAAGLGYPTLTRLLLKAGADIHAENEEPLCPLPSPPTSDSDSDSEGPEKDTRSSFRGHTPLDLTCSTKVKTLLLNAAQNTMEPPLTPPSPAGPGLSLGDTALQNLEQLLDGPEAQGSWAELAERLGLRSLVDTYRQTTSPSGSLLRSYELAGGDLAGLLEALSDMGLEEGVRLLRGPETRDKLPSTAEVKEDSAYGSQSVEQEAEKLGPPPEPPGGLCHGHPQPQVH
UniProt Q15843, sequence (Q15843 whole entry, one chain of several): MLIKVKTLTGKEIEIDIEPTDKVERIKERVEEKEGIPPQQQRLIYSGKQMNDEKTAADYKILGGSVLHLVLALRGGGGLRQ
UniProt Q92499, sequence (Q92499 whole entry): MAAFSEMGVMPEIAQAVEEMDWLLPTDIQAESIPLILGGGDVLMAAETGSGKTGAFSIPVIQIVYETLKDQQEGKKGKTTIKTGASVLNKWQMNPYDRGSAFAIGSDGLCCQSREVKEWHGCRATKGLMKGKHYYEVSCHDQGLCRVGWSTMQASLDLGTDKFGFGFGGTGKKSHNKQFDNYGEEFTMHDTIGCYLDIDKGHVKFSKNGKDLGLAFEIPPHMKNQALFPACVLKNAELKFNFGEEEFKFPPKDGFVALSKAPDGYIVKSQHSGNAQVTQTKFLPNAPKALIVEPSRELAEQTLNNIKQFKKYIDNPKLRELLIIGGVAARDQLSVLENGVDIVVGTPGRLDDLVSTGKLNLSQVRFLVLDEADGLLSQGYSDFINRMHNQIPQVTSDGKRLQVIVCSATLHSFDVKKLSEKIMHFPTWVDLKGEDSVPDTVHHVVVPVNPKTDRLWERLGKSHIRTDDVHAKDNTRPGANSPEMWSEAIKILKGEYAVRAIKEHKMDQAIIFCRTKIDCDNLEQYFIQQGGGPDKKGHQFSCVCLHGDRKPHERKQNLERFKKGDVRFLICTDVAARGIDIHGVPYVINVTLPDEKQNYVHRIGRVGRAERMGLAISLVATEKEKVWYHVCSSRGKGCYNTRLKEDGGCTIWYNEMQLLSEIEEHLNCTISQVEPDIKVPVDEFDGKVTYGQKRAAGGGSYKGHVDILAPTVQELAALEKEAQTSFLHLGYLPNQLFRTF
UniProt Q13325, sequence (Q13325 whole entry): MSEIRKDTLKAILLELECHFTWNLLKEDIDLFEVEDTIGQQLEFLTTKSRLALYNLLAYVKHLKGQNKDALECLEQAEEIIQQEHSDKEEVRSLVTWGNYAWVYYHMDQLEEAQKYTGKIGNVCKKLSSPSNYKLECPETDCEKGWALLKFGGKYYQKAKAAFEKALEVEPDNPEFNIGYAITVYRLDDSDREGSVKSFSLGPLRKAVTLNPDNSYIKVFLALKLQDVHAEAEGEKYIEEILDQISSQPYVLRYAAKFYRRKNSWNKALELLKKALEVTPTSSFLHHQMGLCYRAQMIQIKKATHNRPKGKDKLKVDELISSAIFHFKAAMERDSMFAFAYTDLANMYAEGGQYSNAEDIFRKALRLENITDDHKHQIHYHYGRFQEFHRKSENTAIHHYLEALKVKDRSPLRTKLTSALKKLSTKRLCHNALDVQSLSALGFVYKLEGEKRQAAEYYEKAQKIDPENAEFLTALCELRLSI
UniProt Q6I9Y2, sequence (Q6I9Y2 whole entry): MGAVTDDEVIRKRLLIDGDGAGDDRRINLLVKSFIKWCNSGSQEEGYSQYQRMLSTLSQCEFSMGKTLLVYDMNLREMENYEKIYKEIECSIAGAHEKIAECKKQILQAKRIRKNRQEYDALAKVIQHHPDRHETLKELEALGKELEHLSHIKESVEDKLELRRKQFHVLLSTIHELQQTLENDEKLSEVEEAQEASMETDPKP
UniProt Q8WUR7, sequence (Q8WUR7 whole entry): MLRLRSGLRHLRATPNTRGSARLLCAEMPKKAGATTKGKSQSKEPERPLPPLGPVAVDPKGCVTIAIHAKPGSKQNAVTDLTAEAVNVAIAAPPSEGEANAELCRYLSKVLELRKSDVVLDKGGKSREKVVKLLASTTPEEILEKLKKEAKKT

Target	NP40-soluble protein abundance (concentration: 0.1mM)	NP40-soluble protein abundance (concentration: 0.5mM)	NP40-soluble protein abundance (concentration: 1mM)	NP40-soluble protein abundance (concentration: 2mM)	NP40-soluble protein abundance (concentration: 4mM)	NP40-soluble protein abundance (concentration: 6mM)	NP40-soluble protein abundance (concentration: 8mM)	NP40-soluble protein abundance (concentration: 10mM)
UniProt Q12789|Q12789-3	1.08 ± 0.051	1.08 ± 0.093	1.1 ± 0.1	1.13 ± 0.09	1.13 ± 0.1	1.1 ± 0.077	1.1 ± 0.11	1.1 ± 0.11
UniProt Q6KCM7|Q6KCM7-2|Q6KCM7-3|Q6KCM7-4|Q6KCM7-5|Q6KCM7-6	1.12 ± 0.041	1.08 ± 0.034	1.06 ± 0.058	1.04 ± 0.016	1.04 ± 0.066	1.019 ± 0.0034	0.982 ± 0.061	0.989 ± 0.098
UniProt P55884|P55884-2	1.02 ± 0.042	1.07 ± 0.056	1.03 ± 0.068	1.14 ± 0.18	1.29 ± 0.26	1.46 ± 0.33	1.55 ± 0.34	1.75 ± 0.36
P62158 (UniProt P0DP23)	0.715 ± 0.11	0.763 ± 0.14	0.991 ± 0.17	1.12 ± 0.19	1.09 ± 0.21	1.15 ± 0.24	0.939 ± 0.14	1.14 ± 0.11
UniProt P63151|E5RJV1	0.983 ± 0.037	1.02 ± 0.071	0.934 ± 0.068	0.931 ± 0.083	0.955 ± 0.079	0.887 ± 0.071	0.92 ± 0.016	0.8766 ± 0.0055
DDX1 (UniProt Q92499)	1.02 ± 0.024	1.02 ± 0.066	0.941 ± 0.027	0.971 ± 0.072	0.997 ± 0.059	0.993 ± 0.063	0.971 ± 0.013	0.961 ± 0.038
UniProt Q8NCW5	0.907 ± 0.084	0.869 ± 0.041	0.991 ± 0.083	0.986 ± 0.055	0.967 ± 0.085	0.932 ± 0.08	0.895 ± 0.11	0.969 ± 0.1
MBLAC2 (UniProt Q68D91)	1.09 ± 0.12	1.03 ± 0.1	1 ± 0.11	1.02 ± 0.13	1.01 ± 0.11	0.941 ± 0.13	0.952 ± 0.097	0.929 ± 0.14
UniProt Q5K651|C9JKF1	1.04 ± 0.017	1.07 ± 0.021	0.998 ± 0.025	1.01 ± 0.062	0.968 ± 0.083	0.959 ± 0.047	0.985 ± 0.045	0.949 ± 0.088
KPNB1 (UniProt Q14974)	0.986 ± 0.053	0.988 ± 0.03	1.01 ± 0.035	0.989 ± 0.037	1.01 ± 0.041	0.993 ± 0.033	1 ± 0.033	0.992 ± 0.028
UniProt Q15843|S4R3E9	1.1 ± 0.29	0.839 ± 0.092	1.25 ± 0.31	0.955 ± 0.21	1.09 ± 0.29	0.994 ± 0.18	1.11 ± 0.4	1.07 ± 0.25
BOLA3 (UniProt Q53S33)	0.893 ± 0.02	0.843 ± 0.047	0.962 ± 0.065	0.982 ± 0.03	0.953 ± 0.022	0.966 ± 0.061	0.925 ± 0.09	1.01 ± 0.042
EIF3A (UniProt Q14152)	1.05 ± 0.031	1.08 ± 0.018	1.09 ± 0.062	1.18 ± 0.12	1.38 ± 0.23	1.53 ± 0.28	1.74 ± 0.34	1.94 ± 0.38
EIF3I (UniProt Q13347)	1.02 ± 0.04	1.03 ± 0.091	0.993 ± 0.089	1.04 ± 0.15	1.13 ± 0.19	1.26 ± 0.26	1.32 ± 0.23	1.4 ± 0.29
UniProt P61981	0.845 ± 0.11	0.811 ± 0.067	1.01 ± 0.14	0.987 ± 0.076	0.942 ± 0.075	0.968 ± 0.12	0.912 ± 0.15	1.05 ± 0.16
CUL4A (UniProt Q13619)	1.07 ± 0.041	1.09 ± 0.077	1.02 ± 0.045	1.03 ± 0.11	0.989 ± 0.09	0.987 ± 0.076	0.987 ± 0.061	0.934 ± 0.042
PDCD6IP (UniProt Q8WUM4)	0.945 ± 0.046	0.957 ± 0.053	0.943 ± 0.061	0.889 ± 0.075	0.873 ± 0.084	0.895 ± 0.064	0.904 ± 0.053	0.883 ± 0.07
TWF2 (UniProt Q6IBS0)	1.02 ± 0.035	1.09 ± 0.049	1.02 ± 0.017	1.02 ± 0.055	1.03 ± 0.08	1.01 ± 0.013	0.95 ± 0.032	0.951 ± 0.012
THOC7 (UniProt Q6I9Y2)	0.999 ± 0.13	1.15 ± 0.095	1.6 ± 0.23	1.92 ± 0.32	2.31 ± 0.58	2.51 ± 0.63	2.43 ± 0.56	2.78 ± 0.98
UniProt Q00653|Q00653-4	0.995 ± 0.032	0.997 ± 0.021	0.959 ± 0.013	0.955 ± 0.037	0.96 ± 0.048	0.931 ± 0.016	0.966 ± 0.04	0.94 ± 0.045
PPP2R5A (UniProt Q15172)	1.04 ± 0.063	0.993 ± 0.046	0.939 ± 0.011	0.9 ± 0.033	0.877 ± 0.048	0.864 ± 0.04	0.862 ± 0.097	0.848 ± 0.055
UniProt Q13325|Q13325-2	1.06 ± 0.044	1.05 ± 0.061	0.989 ± 0.057	0.978 ± 0.05	0.952 ± 0.086	0.927 ± 0.049	0.906 ± 0.077	0.888 ± 0.13
UniProt Q8N766|Q8N766-2|Q8N766-3|Q8N766-4	1.01 ± 0.055	1.03 ± 0.1	0.938 ± 0.046	0.964 ± 0.12	0.951 ± 0.098	0.926 ± 0.093	0.901 ± 0.015	0.897 ± 0.063
UniProt Q10567|Q10567-2|Q10567-3	0.918 ± 0.056	0.927 ± 0.032	0.956 ± 0.054	0.943 ± 0.044	0.954 ± 0.04	0.919 ± 0.051	0.921 ± 0.05	0.924 ± 0.054
METTL3 (UniProt Q86U44)	0.967 ± 0.058	1.01 ± 0.061	0.969 ± 0.062	0.948 ± 0.076	0.911 ± 0.06	0.932 ± 0.058	0.92 ± 0.085	0.931 ± 0.063
UniProt Q13427|E9PG73	0.978 ± 0.092	1.11 ± 0.12	1.18 ± 0.13	1.16 ± 0.098	1.09 ± 0.13	1.12 ± 0.12	1.21 ± 0.18	1.2 ± 0.2
UniProt Q49A26|Q49A26-3|Q49A26-4	1.044 ± 0.0023	1.06 ± 0.036	1.15 ± 0.03	1.27 ± 0.028	1.52 ± 0.16	1.72 ± 0.026	1.97 ± 0.078	2.27 ± 0.094
UniProt Q13642-1|Q13642-4|Q13642-5	1.07 ± 0.16	1.09 ± 0.17	0.946 ± 0.13	0.921 ± 0.14	0.932 ± 0.12	0.911 ± 0.12	0.952 ± 0.093	0.915 ± 0.15
C15orf40 (UniProt Q8WUR7)	1.02 ± 0.1	1.02 ± 0.084	1.03 ± 0.034	1.05 ± 0.12	1.04 ± 0.13	1.01 ± 0.097	1.11 ± 0.061	1.17 ± 0.12
